Assay outcomes deposited in PubChem by several laboratories.
CYP2C19 inhib – blocks human cytochrome P450 2C19 | inhibition, % at 5 µM | actives 21% (n = 96,000) | AID 778 | CYP2C19 Supersomes, luciferin-H EGE luminescence, 30 min | P33261;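 active = CYP2C19 inhibition above a set limit at 5 µM in the primary screen, cut at about 50% in these data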;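 note: plate controls were negative control wells for no effect and 2.5 mM tranylcypromine positive control for full effect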
Target sequence (P33261 whole entry, looked up): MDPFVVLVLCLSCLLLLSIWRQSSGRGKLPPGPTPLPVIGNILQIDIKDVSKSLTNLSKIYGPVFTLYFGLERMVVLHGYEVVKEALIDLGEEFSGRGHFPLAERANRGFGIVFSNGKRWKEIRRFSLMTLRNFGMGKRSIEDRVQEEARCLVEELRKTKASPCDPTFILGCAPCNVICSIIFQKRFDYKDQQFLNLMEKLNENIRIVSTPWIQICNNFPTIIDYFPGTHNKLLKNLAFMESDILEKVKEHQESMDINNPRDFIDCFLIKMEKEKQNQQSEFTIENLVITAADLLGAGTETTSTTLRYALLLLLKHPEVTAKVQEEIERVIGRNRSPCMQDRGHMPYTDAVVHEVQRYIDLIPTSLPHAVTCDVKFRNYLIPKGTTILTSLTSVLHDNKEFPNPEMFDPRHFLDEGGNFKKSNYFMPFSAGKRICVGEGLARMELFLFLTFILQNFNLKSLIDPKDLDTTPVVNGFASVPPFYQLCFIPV
CYP2C9 activ – activators of human CYP2C9; actives 1.4% (n = 96,000); activation factor at 5 µM; recombinant CYP2C9, luciferin-H conversion, luminescence; active compounds read high; factor 1 = untreated enzyme, 0 = blocked; P11712;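 active = activation factor of 2 or more for CYP2C9 at a 5 µM dose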;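 note: 0 = sulfaphenazole-blocked wells and 1 = vehicle-only wells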
MRP reversal – reverses drug resistance mediated by MRP; differential viability (reversal), % at 10 µM; AID 602; actives 0.04% (n = 85,000); H69AR cells + 2 uM doxorubicin, CellTiter-Glo, 72 h;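 active = viability drop by adding the cancer drug above about 55%, with treated viability meeting a 40% cutoff, limit read from the data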;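 note: viability without doxorubicin minus viability with 2 µM doxorubicin for each compound; larger differential means the compound sensitizes cells more to doxorubicin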
MRP-1 activ – activators of MRP-1. viability increase, % at 10 µM. H69AR cells + doxorubicin, viability rescue, CellTiter-Glo. actives 0.61% (n = 140,000);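 active = viability gain under doxorubicin at or above a set limit, the compound median plus 3 SD, cut at about 4.7% in these data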;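 note: MRP-1 overexpressing cells given doxorubicin 25 µM after compound pretreatment; 18-22 h compound pretreatment then 72 h with doxorubicin before readout; 0% = doxorubicin-only wells and 100% = vehicle-treated cells without doxorubicin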
CYP2C19 act – activators of human cytochrome P450 2C19; P33261; recombinant CYP2C19, luciferin-H EGE luminescence; active compounds read high; 0 = fully inhibited enzyme, 1 = untreated enzyme; activation factor at 5 µM; 96,000 tested, under 10 active; AID 1025;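 active = activation factor of at least 2 at 5 µM in the primary screen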;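 note: 0 = wells with 2.5 mM tranylcypromine and 1 = vehicle-only wells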
CYP2C9 inh – human CYP2C9 inhibition | actives 20% (n = 96,000) | CYP2C9 Supersomes, luciferin-H conversion, luminescence | AID 777 | P11712 | inhibition, % at 5 µM;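 active = blocking of liver enzyme CYP2C9 beyond about 50% at 5 µM, limit read from the data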
Numbers without * were called inactive; . = no result given. An excerpt weighted towards active compounds, which were near 21% of everything screened.

SMILES | CYP2C19 inhib | CYP2C9 activ | MRP reversal | MRP-1 activ | CYP2C19 act | CYP2C9 inh
COc1ccc(OC)c(S(=O)(=O)NCc2cn3c(C)csc3n2)c1 | -1 | 1.2 | 8 | 0 | 1 | -19
CCOC(=O)N1CCC(c2cc(=O)n3[nH]ccc3n2)CC1 | -4 | 0.4 | -5 | 0 | 1 | 59*
Cc1c(N2C(=O)/C(=C\c3cccc4ccccc34)SC2=S)c(=O)n(-c2ccccc2)n1C | 71* | 0.8 | . | -1 | 0.3 | 25
CCOC(=O)c1nnn(-c2nonc2N)c1CNc1ccccc1 | 7 | 0.5 | 18 | -2 | 0.9 | 53*
COc1ccc(N(CC(=O)Nc2nc3ccc(C)cc3s2)S(=O)(=O)c2c(C)nn(C)c2C)cc1 | 37 | 0.5 | -61 | -3 | 0.6 | 48
Cc1ccc(S(=O)(=O)/N=C(/Nc2c(C)n(C)n(-c3ccccc3)c2=O)c2ccc(Cl)cc2)cc1 | 31 | 0.6 | . | -3 | 0.7 | 39
CN(CC(=O)NCc1ccccc1)S(=O)(=O)c1cnc[nH]1 | 100* | 0.2 | 6 | 0 | 0 | 80*
CC1=C(C(=O)OC(C)C)C(c2cccs2)C(C(=O)OC(C)C)=C(C)N1 | . | . | . | -2 | . | .
Cc1ccc(C)c(N2CCN(Cc3nnnn3C3CCCCC3)CC2)c1 | 56* | 0.6 | 9 | 0 | 0.4 | 42
CCOC(=O)c1sc2c(c1C)C(c1cccs1)C1=C(CCCC1=O)N2 (configuration not stated) | 10 | 0.5 | 5 | 0 | 0.9 | 46
Cc1ccc2cc(CCNC(=O)CC(C)C)c(=O)[nH]c2c1 | . | . | . | -3 | . | .
CC(C)C(OC(=O)c1ccco1)C(=O)NC1CCCCC1 (configuration not stated) | 80* | 0.6 | 3 | -1 | 0.2 | 39
Cc1cc(C)nc(-n2nc(C)cc2NC(=O)c2cccc(S(=O)(=O)N3CCCCC3)c2)n1 | 8 | 0.7 | . | -3 | 0.9 | 28
Cc1cccc(C(=O)NC(NC(=S)Nc2ccc(S(N)(=O)=O)cc2)C(Cl)(Cl)Cl)c1 (configuration not stated) | . | . | . | -3 | . | .
COC(=O)C1=C(C)NC2=C(C(=O)CC(C)(C)C2)C1c1cnn(C)c1C (configuration not stated) | . | . | . | -2 | . | .
O=C(Nc1ccc(Cl)cc1)OCc1cncs1 | 98* | 0.1 | 11 | 0 | 0 | 89*
COc1cc(S(=O)(=O)NCCc2ccc3c(c2)OCO3)ccc1-n1cnnn1 | 96* | 0.1 | . | -3 | 0 | 87*
Cc1cccc2nc(CSc3nnc4ccccn34)cn12 | 13 | 1.1 | -1 | -2 | 0.9 | -10
CCCCn1c(NC(=O)c2ccccc2)nc2ccccc21 | 61* | 0.3 | -30 | -5 | 0.4 | 73*
CCCC1=C(C(=O)OCC)C(c2ccccc2OC)NC(=O)N1 (configuration not stated) | 29 | 0.8 | 16 | 0 | 0.7 | 22
CCOc1ccc(CNC(=O)CCn2c(=O)oc3ccccc32)cc1OC | 27 | 0.9 | . | -2 | 0.7 | 8
COc1ccc(C(=O)Cc2nnc(C)s2)cc1 | . | . | . | -1 | . | .
COc1cc(-c2nc(-c3ccccc3)c(-c3cccs3)[nH]2)cc(OC)c1OC | 33 | 0.5 | 1 | -2 | 0.7 | 49
Cc1ccc(NC(=O)CSCC#N)cc1Cl | . | . | . | 2 | . | .
CCC1(C)Cc2c(c(=O)n(-c3ccccc3)c3ncnc(N)c23)CO1 (configuration not stated) | -15 | 1 | 7 | 0 | 1.2 | -4
SMILES | CYP2C19 inhib | CYP2C9 activ | MRP reversal | MRP-1 activ | CYP2C19 act | CYP2C9 inh
COCCSc1ccccc1C(=O)NCc1ccco1 | 24 | 1.1 | 17 | -3 | 0.8 | -10
O=C(NCCc1ccccc1)C1CC(c2ccccc2O)=NO1 (configuration not stated) | 87* | 0.7 | -3 | 0 | 0.1 | 33
CC(C)C(=O)NCCn1ccc2ccccc21 | 57* | 0.7 | -2 | 1 | 0.4 | 35
CC1CCN(CC(O)COCCC23CC4CC(CC(C4)C2)C3)CC1 (configuration not stated) | 32 | 1.1 | 12 | -2 | 0.7 | -7
COc1cc(Nc2ccccc2Cl)c([N+](=O)[O-])nc1[N+](=O)[O-] | 81* | 0.9 | -33 | -2 | 0.2 | 8
COc1ccccc1N1CCN(C(=O)C(Cc2ccccc2)NC(=O)C2CCCCC2)CC1 (configuration not stated) | 99* | 0.1 | -7 | -1 | 0 | 87*
CC1(C)NC(=O)N(CCCOc2ccc3c(c2)CCC3)C1=O | 90* | 0.9 | . | -1 | 0.1 | 11
